From the supplement of paper PMC10849652
Targets with a hit are over-represented here; the source holds about 7,900 in all. About 0.6% of all pairs of compound and target were hits. Values without a mark were called inactive.

Tests used:
Experiment in all cases: log2 fold change, soluble protein after heating vs DMSO (PISA); higher = thermal stabilisation; K562 cells, 10 uM, 30 min; active = over 0.2 and 3.5 SD of the protein, either way, in both replicates (recomputed)
[1] = compound: Cc1ccc(NC(=O)c2ccc(CN3CC[C@H](N(C)C)C3)c(C(F)(F)F)c2)cc1Nc1nccc(-c2cncnc2)n1 [bafetinib]
Outline: (§1)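 K562 cells at 2×10^6 cells/mL were given 10 μM compound for 30 min. Aliquots then went through 3 min of heating across 48°C-58°C, were pooled, and were extracted in PBS with 0.5% NP-40 at 4°C, and the supernatant after 21,000xg for 90 min was quantified by TMTpro 16plex LC-MS/MS with channel sums equalised. Thermal stability relative to control samples, from duplicates, is given as log2 fold change.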

[2] = compound: Cc1cccc(CC(=O)N2CCc3c2ccc(-c2cn(C)c4ncnc(N)c24)c3F)n1
Outline: as §1

[3] = compound: Cc1cn(-c2cc(NC(=O)c3ccc(C)c(Nc4nccc(-c5cccnc5)n4)c3)cc(C(F)(F)F)c2)cn1 [nilotinib]
Outline: as §1

[4] = compound: Cc1nc(Nc2n[nH]c3c2CN(C(=O)N[C@H](CN(C)C)c2ccccc2)C3(C)C)c2sccc2n1
Outline: as §1

[5] = compound: Cc1nc(Nc2ncc(C(=O)Nc3c(C)cccc3Cl)s2)cc(N2CCN(CCO)CC2)n1 [dasatinib]
Outline: as §1

[6] = compound: Cc1ncc(-c2ccnc(Nc3ccc(S(C)(=O)=O)cc3)n2)n1C(C)C
Outline: as §1

[7] = compound: Cn1cc(-c2ccc3c(c2)CCN3C(=O)Cc2cccc(C(F)(F)F)c2)c2c(N)ncnc21
Outline: as §1

[8] = compound: Cn1cc(-c2ccc3nnc(C(F)(F)c4ccc5ncccc5c4)n3n2)cn1
Outline: as §1

[9] = compound: Cn1cncc1[C@@](N)(c1ccc(Cl)cc1)c1ccc2c(c1)c(-c1cccc(Cl)c1)cc(=O)n2C [tipifarnib]
Outline: as §1

[10] = compound: FC(F)(F)c1ccc(/C=C/c2nc(COc3ccc(CCCCn4ccnn4)cc3)co2)cc1 [mubritinib]
Outline: as §1

[11] = compound: NC(=O)Nc1cc(-c2cccc(F)c2)sc1C(=O)N[C@H]1CCCNC1
Outline: as §1

[12] = compound: NC(=O)c1cnc(N[C@@H]2CCCC[C@@H]2N)nc1Nc1cccc(-n2nccn2)c1
Outline: as §1

[13] = compound: NC1(c2ccc(-c3nc4ccn5c(=O)[nH]nc5c4cc3-c3ccccc3)cc2)CCC1
Outline: as §1

[14] = compound: NCC(=O)Nc1ccc(-n2nc(C(F)(F)F)cc2-c2ccc3c(ccc4ccccc43)c2)cc1
Outline: as §1

[15] = compound: Nc1ccccc1NC(=O)c1ccc(CNC(=O)OCc2cccnc2)cc1 [entinostat]
Outline: as §1

[16] = compound: O=C(CCCCCCC(=O)Nc1ccccc1)NO [vorinostat]
Outline: as §1

[17] = compound: O=C(CCCCCCNC(=O)c1cnc(N(c2ccccc2)c2ccccc2Cl)nc1)NO [citarinostat]
Outline: as §1

[18] = compound: O=C(O)c1ccc2c(c1)nc(Nc1cccc(Cl)c1)c1ccncc12 [silmitasertib]
Outline: as §1

[19] = compound: O=C1NC(=O)C(c2cnc3ccccn23)=C1c1cn2c3c(cc(F)cc13)CN(C(=O)N1CCCCC1)CC2
Outline: as §1

[20] = compound: c1cc(OCCN2CCCCC2)cc(-c2n[nH]c3ccc(-c4nnc[nH]4)cc23)c1
Outline: as §1

UniProt Q16531, sequence (Q16531 whole entry, looked up): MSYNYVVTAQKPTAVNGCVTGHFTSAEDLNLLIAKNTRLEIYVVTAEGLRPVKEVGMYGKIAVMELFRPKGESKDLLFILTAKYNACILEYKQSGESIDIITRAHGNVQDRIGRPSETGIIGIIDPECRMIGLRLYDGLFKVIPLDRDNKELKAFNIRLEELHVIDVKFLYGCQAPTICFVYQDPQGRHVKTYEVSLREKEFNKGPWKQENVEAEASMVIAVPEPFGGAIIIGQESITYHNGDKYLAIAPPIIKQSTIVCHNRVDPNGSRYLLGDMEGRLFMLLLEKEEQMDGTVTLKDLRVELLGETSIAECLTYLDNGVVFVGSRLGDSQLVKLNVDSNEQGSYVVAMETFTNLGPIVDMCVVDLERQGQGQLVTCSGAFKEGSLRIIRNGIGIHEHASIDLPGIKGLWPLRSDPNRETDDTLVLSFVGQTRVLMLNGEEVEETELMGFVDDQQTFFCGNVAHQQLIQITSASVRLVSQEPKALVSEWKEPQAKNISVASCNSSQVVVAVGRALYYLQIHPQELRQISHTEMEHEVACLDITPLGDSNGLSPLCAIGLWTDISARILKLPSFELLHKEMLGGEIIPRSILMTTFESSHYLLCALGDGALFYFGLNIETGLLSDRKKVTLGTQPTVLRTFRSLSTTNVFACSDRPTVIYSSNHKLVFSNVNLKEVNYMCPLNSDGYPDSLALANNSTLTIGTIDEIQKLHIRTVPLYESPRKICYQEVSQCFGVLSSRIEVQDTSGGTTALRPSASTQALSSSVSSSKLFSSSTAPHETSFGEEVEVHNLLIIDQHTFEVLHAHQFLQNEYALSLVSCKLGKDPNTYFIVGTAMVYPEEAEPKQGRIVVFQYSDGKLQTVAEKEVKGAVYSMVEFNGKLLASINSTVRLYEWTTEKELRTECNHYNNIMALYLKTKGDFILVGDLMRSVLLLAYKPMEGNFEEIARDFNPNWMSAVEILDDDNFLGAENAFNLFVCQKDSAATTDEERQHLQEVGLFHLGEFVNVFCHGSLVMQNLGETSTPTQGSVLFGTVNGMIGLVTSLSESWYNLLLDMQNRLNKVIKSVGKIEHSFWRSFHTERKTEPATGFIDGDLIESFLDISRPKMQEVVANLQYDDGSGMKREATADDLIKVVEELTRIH
UniProt Q96GE9, sequence (Q96GE9 whole entry, looked up): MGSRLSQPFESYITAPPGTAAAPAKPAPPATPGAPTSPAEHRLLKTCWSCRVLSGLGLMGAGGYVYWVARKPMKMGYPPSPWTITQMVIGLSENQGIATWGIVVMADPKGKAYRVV
UniProt Q9UER7, sequence (Q9UER7 whole entry, looked up): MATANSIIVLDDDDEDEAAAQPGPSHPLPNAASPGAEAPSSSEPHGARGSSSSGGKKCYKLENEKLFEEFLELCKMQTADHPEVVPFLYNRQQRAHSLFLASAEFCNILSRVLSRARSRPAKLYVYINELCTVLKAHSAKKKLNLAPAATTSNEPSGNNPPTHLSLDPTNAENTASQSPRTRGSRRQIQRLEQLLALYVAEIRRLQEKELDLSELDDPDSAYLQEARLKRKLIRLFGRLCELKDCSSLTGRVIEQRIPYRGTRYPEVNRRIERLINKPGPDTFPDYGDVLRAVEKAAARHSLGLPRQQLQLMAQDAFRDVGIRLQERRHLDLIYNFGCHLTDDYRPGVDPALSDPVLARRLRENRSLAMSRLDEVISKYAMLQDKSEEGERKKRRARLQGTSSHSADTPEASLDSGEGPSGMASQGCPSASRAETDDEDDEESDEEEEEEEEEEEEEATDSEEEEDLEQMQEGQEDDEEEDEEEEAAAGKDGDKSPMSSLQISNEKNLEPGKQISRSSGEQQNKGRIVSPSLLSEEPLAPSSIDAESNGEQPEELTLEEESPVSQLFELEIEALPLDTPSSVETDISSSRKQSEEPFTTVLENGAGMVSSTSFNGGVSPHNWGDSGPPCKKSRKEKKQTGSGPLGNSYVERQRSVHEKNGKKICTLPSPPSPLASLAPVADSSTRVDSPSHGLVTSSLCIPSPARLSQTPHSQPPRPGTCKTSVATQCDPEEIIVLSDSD
UniProt Q9H410, sequence (Q9H410 whole entry, looked up): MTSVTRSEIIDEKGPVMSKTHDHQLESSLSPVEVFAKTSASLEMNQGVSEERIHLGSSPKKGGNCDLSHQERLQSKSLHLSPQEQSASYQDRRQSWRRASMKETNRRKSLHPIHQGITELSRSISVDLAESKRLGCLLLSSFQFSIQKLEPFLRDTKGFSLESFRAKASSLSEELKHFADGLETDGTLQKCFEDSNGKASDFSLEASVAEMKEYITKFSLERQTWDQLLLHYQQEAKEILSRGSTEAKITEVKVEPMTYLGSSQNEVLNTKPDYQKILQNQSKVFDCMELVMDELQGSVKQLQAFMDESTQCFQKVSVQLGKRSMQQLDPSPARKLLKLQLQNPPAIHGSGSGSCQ
UniProt P00374, sequence (P00374 whole entry, looked up): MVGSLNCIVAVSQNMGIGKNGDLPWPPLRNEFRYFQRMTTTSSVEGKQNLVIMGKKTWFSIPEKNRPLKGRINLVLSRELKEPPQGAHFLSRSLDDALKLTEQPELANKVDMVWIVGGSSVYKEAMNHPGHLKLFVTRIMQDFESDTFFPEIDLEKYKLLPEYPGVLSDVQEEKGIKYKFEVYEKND
UniProt Q07973, sequence (Q07973 whole entry, looked up): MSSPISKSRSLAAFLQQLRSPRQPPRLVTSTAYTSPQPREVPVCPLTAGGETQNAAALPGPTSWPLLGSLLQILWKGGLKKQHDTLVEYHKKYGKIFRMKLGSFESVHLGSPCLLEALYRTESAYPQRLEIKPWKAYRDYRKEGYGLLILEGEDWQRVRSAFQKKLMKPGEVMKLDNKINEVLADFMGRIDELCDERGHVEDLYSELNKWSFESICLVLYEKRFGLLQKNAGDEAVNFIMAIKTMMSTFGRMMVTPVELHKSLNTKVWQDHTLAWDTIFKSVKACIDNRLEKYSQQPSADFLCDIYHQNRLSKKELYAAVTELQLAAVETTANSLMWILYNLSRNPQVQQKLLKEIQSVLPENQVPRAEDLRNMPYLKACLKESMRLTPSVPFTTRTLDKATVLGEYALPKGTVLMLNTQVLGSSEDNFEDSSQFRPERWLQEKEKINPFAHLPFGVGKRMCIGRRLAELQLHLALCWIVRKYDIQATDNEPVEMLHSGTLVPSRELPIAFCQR
UniProt Q9BV94, sequence (Q9BV94 whole entry, looked up): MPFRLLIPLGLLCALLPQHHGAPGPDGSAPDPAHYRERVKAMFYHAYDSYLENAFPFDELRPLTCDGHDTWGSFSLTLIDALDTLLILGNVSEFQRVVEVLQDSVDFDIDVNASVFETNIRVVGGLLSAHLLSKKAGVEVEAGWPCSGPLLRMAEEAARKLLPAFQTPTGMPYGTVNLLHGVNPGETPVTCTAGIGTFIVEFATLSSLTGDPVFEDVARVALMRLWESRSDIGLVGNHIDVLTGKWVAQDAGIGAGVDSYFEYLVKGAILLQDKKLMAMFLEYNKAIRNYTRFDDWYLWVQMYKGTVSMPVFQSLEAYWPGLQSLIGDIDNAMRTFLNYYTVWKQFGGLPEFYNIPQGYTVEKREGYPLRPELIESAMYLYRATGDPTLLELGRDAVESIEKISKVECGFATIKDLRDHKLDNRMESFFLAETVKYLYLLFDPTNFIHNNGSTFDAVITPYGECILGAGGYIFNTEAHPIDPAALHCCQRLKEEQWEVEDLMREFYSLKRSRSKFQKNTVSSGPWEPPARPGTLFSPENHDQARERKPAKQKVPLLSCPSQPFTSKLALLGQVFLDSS
UniProt O00148, sequence (O00148 whole entry, looked up): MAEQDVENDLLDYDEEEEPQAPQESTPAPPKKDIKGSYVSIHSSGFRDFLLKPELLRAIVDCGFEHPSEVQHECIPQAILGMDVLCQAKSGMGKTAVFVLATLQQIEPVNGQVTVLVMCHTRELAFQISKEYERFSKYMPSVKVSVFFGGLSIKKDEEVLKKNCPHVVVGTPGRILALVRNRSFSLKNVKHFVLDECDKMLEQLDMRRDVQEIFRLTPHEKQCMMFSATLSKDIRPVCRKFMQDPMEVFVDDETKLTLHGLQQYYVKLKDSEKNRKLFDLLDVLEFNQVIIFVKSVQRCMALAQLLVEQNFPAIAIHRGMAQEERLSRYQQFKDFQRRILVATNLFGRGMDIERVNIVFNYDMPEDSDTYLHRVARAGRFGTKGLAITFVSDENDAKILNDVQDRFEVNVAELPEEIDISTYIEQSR
UniProt P0CG12, sequence (P0CG12 whole entry, looked up): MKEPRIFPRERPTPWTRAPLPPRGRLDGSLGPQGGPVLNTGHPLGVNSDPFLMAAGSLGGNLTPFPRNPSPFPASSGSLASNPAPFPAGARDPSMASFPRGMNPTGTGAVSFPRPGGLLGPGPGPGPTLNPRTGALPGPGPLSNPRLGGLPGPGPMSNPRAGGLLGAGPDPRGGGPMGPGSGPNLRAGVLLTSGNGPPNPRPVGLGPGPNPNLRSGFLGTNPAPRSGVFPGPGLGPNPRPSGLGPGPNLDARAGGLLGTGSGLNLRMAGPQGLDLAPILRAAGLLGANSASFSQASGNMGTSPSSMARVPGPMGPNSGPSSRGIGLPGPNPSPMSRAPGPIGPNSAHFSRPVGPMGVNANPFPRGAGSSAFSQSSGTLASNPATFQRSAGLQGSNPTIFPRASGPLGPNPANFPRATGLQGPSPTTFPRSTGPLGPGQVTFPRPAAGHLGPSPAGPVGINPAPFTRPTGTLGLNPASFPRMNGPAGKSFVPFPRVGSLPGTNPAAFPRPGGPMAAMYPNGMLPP
UniProt O15121, sequence (O15121 whole entry, looked up): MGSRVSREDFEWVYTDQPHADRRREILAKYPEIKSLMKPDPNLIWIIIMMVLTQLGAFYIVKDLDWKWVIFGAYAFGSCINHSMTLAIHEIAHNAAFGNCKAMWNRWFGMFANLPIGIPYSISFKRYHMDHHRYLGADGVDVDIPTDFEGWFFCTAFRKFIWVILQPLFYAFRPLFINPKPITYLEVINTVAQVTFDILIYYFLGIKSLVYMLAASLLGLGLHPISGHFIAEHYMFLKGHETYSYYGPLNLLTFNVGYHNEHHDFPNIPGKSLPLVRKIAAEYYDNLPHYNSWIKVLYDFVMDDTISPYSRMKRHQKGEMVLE

Target	log2 fold change [1]	log2 fold change [2]	log2 fold change [3]	log2 fold change [4]	log2 fold change [5]	log2 fold change [6]	log2 fold change [7]	log2 fold change [8]	log2 fold change [9]	log2 fold change [10]	log2 fold change [11]	log2 fold change [12]	log2 fold change [13]	log2 fold change [14]	log2 fold change [15]	log2 fold change [16]	log2 fold change [17]	log2 fold change [18]	log2 fold change [19]	log2 fold change [20]
DHFR (UniProt P00374)	0.191	0.026	0.185	-0.022	-0.187	0.076	0	0.182	0.177	-0.225	0.095	0.209	0.849 (active)	-0.139	-0.02	0.082	0.042	0.57 (active)	0.072	-0.048
DSN1 (UniProt Q9H410)	0.063		0.082	-0.217	-0.242	0.104	0.041	0.059	0.027	-0.03	-0.026	-0.057	-0.166	-0.037	0.076		0.021	0.025	-0.032	-0.081
EIF2AK3 (UniProt Q9NZJ5)	0.082	0.535	-0.201	-0.072	-0.017	-0.067	0.845 (active)		-0.057	0.019		0.056	-0.211			-0.02	-0.039	-0.085	0.127	0.097
DPYSL2 (UniProt Q16555)	-0.114	0.081	0.046	-0.063	0	0.079	0.042		0.015	-0.048	0.053	0.01	0.014	-0.056	-0.037	0.276	-0.017	-0.118	-0.224	-0.054
DBT (UniProt P11182)	0.02	-0.037	0.036	-0.014	-0.002	-0.033	-0.026	-0.03	0.011	-0.207 (active)	-0.009	0.003	0.005	-0.021	-0.042	0.006	-0.011	0.027	0.022	-0.093
DERPC (UniProt P0CG12)	-0.06	-0.193	0.044	-0.04	0.227	-0.126		0.245		0.049			0.008	-0.16		-0.042	-0.049	-0.024		-0.045
CYP24A1 (UniProt Q07973)	0.373	-0.049	0.01	0.167	0.184	-0.105		-0.057	0.101	-0.074		0.045	0.43	0.21		0.067	-0.002	0.099		0.109
DEGS1 (UniProt O15121)	-0.032	-0.029	0.04	-0.021	-0.1	-0.031	-0.07		-0.026	0.087	-0.101	0.249	0.086	-0.169	-0.006	0.077	0.109	-0.053	-0.003	-0.063
DAXX (UniProt Q9UER7)	-0.119	-0.089	0.055	-0.106	-0.034	0	0.061	-0.016	0.034		0.093	-0.103		-0.08	-0.099	0.034	0.075			-0.076
EEF1A1 (UniProt P68104)	-0.114		0.042	-0.113	-0.116	0.001	0.044	-0.063	-0.057	-0.033	-0.046	0.084	0.091	0.191	-0.017		-0.04	-0.11	0.023	0.07
DDB1 isoform 2 (UniProt Q16531)	-0.286	-0.094									-0.295				-0.237	-0.032	-0.203		-0.09	-0.12
DDX39A (UniProt O00148)	0.001	0.014	-0.017	-0.278 (active)	-0.134	-0.218	-0.018	-0.007	0.079	-0.182	-0.067	-0.04	0.057	-0.042	-0.003	0.048	-0.006	-0.011	-0.107	-0.233
DMAC1 (UniProt Q96GE9)	-0.138	-0.047	-0.083	0.067	0.118	-0.007	-0.014	0.095	-0.156	0.085	0.136	0.031	0.015	-0.07	-0.004	0.019	-0.003	-0.185	-0.427	0.113
DCAF10 (UniProt Q5QP82)	-0.002	-0.069	-0.052	0.041	0.026	-0.047	0.012	0.007	-0.054	-0.002	-0.018	-0.02	0.026	0.033	-0.021	-0.015	0.08	0.122	-0.028	0.357 (active)
ESS2 (UniProt Q96DF8)	-0.186	-0.07	0.013	-0.048	0.011	0.019	-0.061	-0.081	0.038	0.008	0.036	0.048	-0.078	0.069	-0.027	-0.012	0.014	0.04	0.033	-0.017
EDEM2 (UniProt Q9BV94)	0.094	0	-0.096	0.003	0.114	-0.011	-0.046	0	0.15	-0.117	0.004	-0.108	-0.054	-0.039	-0.003	0.001		0.027	-0.029	
EIF4G3 isoform 3 (UniProt O43432)	-0.01		-0.043	-0.12	-0.006	0.052	-0.073	0.056	0.083	-0.005	0.012	-0.092	-0.062	-0.016	0.01		-0.114	0.146		-0.515 (active)
EED, A0A5F9ZI63	0.019	-0.024	-0.027	0.043	0.015	-0.025	-0.076	-0.029	-0.014	-0.066	0.03	0.053	0.037	-0.029	-0.039	0.021	0.098	0.078	0.065	-0.078
